# Measurements: ChEMBL document CHEMBL3433997, “St. Jude Leishmania screening dataset” (2016)
# Tests used:
# Assay type in all cases: functional
# [1] = target: Solute carrier family 2, facilitated glucose transporter member 1 (Homo sapiens) (UniProt P11166); experiment: ST_JUDE_LEISH: Cytotoxicity at 2uM final concentration against transgenic Leishmania Mexicana promastigotes LmGLUT1 that are glucose transport deficient and complemented with the human glucose transporter GLUT1. Activity is measured by DNA content using SYBR green in vitro
# [2] = target: Hexose transporter 1 (Plasmodium falciparum) (UniProt O97467); experiment: ST_JUDE_LEISH: Cytotoxicity at 2uM final concentration against transgenic Leishmania Mexicana promastigotes LmPfHT that are glucose transport deficient and complemented with the Plasmodium falciparum hexose transporter. Activity is measured by DNA content using SYBR green in vitro
# [3] = target: Glucose transporter (Leishmania mexicana) (UniProt O61059); experiment: ST_JUDE_LEISH: Cytotoxicity at 2uM final concentration against transgenic Leishmania Mexicana promastigotes LmGT2 that are glucose transport deficient and complemented with the L. Mexicana glucose transporter 2. Activity is measured by DNA content using SYBR green in vitro
# Solute carrier family 2, facilitated glucose transporter member 1 (Homo sapiens), sequence (P11166 whole entry): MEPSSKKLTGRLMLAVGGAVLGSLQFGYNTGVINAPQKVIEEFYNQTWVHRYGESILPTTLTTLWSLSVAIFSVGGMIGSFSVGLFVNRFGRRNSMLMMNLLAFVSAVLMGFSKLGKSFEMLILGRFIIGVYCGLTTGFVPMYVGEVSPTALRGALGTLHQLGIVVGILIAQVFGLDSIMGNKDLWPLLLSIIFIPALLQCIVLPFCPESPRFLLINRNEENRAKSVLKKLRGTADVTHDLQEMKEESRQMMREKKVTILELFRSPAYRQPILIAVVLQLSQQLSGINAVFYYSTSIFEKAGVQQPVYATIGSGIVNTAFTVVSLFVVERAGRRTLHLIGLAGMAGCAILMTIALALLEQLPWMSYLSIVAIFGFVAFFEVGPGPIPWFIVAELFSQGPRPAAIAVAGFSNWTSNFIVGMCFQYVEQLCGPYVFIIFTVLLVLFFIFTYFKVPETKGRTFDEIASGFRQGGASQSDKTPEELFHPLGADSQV
Structure (SMILES),inhibition [1],inhibition [2],inhibition [3]
Clc1ccccc1/C=C/c1cncnc1Nc1ccc2[nH]c(Cc3ccccc3)nc2c1,7.21%,2.53%,1.23%
Cc1noc(C)c1CN1CCCN(c2ccc3c(c2)CCN(Cc2ccc(-c4ncc[nH]4)cc2)CC3)CC1,1.29%,3.6%,1.65%
Cc1nc(C)c(C2CCC(c3ccc(Cl)cc3)CC2)c(O)c1Cl (stereo not given),5.98%,56.3%,-0.48%
COc1ccc(-c2cccc(NC(=O)c3ccc(Cl)cc3)c2)cc1CN(C)CCN(C)C,3.16%,2.66%,6.97%
Nc1nc(-c2ccccn2)nc(-n2nc(-c3cccc(C(F)(F)F)c3)cc2N)n1,3.56%,2.31%,1.29%
Cc1noc(C)c1-c1ccc2c(Nc3ccc(C#N)cc3)c(C(N)=O)cnc2c1,4.95%,4.62%,5%
Cc1nnsc1C(=O)Nc1ccc(-c2cccc(-c3nc4cccc(C)c4[nH]3)c2)cc1,3.57%,2.94%,5.18%
CCCCCOc1ccc(C(=NC)N(CCCCC)CCCCC)c2ccccc12,5.37%,10.9%,7.32%
COc1ccc2nccc([C@@H](O)CN3CCC(NCc4ccc5c(c4)oc(=S)n5C)CC3)c2c1,2.25%,5.5%,1.46%
CN(C)c1ccc(C=CC(=O)NC(=O)c2ccccc2O)cc1,3.19%,2.19%,1.56%
CC1(C)CCCN(Cc2c(O)ccc3c(O)c(-c4nc5ccccc5s4)c(=N)oc23)C1,4.5%,1.38%,-2.9%
CO/C(=C\C=C\c1cc2cc(Cl)c(Cl)cc2[nH]1)C(=O)NCCCN1CCN(c2cccc(O)c2)CC1,10.4%,11.7%,11.8%
Cc1cc(N[C@@H](CC(C)C)C(=O)NC2CCCC2)nc(NCc2ccccc2C)n1,4.21%,4.39%,1.62%
CCN(CC)S(=O)(=O)c1ccc(Cl)c(C(=O)Nc2ccc3nc(C)sc3c2)c1,-2.24%,-0.92%,-1.58%
CCc1ccccc1NC(=O)CN1CCN(c2ncnc3scc(-c4ccc(F)cc4)c23)CC1,1.81%,3.65%,2.87%
Cc1cccc2nc(-c3ccc(-c4cccc(CN5CCCC(O)C5)c4)s3)[nH]c12 (stereo not given),3.6%,4.83%,2.93%
CCCN(CCCCCCN(CCC)CCc1ccc(O)c(O)c1)CCc1ccc(O)cc1,9.55%,12%,10.8%
c1ccc(-n2ncc(CNCc3ccc(-c4cccc(-c5nc6ccccc6[nH]5)c4)cc3)n2)cc1,1.76%,1.26%,-2.38%
CN(C)S(=O)(=O)c1cc(-c2ccc3nccc(-c4cccc(S(N)(=O)=O)c4)c3c2)cnc1N,8.3%,7.26%,7.13%
CC(C)(CNCc1ccc(F)c(F)c1)c1nc(-c2ccnc(N)n2)c(-c2ccc(Cl)c(O)c2)[nH]1,3.92%,1.07%,2.56%
O=C(Nc1ccc(Oc2ccccc2)cc1)N(Cc1ccc(-c2cccc(CN3CCNCC3)c2)cc1)C1CCN(Cc2ccccc2)CC1,3.46%,3.12%,3.01%
CC(C)(C)c1nn(-c2ccccc2)c2[nH]c(=O)c(CNC3CCCC3)cc12,3.76%,1.66%,2.65%
OCCN1CCN(C2Cc3ccc(F)cc3Sc3ccc(Cl)cc32)CC1 (stereo not given),0.59%,-3.09%,0.59%
COc1cccc(CCc2ccc(O)c3c2C[C@H]2C[C@H]4[C@H](N(C)C)C(O)=C(C(N)=O)C(=O)[C@@]4(O)C(O)=C2C3=O)c1,4.53%,4.13%,1.64%

Structure (SMILES),inhibition [1],inhibition [2],inhibition [3]
C=CCc1ccccc1OCC(O)CN(C1CCCCC1)C1CCCCC1 (stereo not given),-1.79%,-2.31%,5.77%
COc1cc(CCNc2nc(NCc3ccccc3-c3ccccc3)nc(N3CCC(N)CC3)n2)ccc1O,4.17%,0.92%,2.4%
O=C(NCc1cc2c(cc1Cl)OCO2)c1ccc(CNC2CCN(Cc3ccccc3)CC2)cc1,0.15%,0.96%,0.48%
Cc1c(C(=O)N2CCc3cc4nccc(N5CCN6CCC[C@H]6C5)c4cc32)cnn1-c1ccc(C#N)cc1,3.57%,3.55%,2.9%
CN(C)CCCOc1ccc(CN2CC[C@H](NC(=O)c3ccc(Cl)c(Cl)c3)C2)c2ccccc12,-0.55%,1.01%,0.71%
COc1cccc(-c2nn(C)c3sc(C(=O)NCCN(C)Cc4ccccc4)cc23)c1,2.97%,-0.73%,2.24%
COc1cc(OC)nc(C(Sc2ccc(NC(=O)c3cccs3)cc2)c2ccccc2)n1 (stereo not given),6.79%,4.81%,0.29%
CN1CCC(C(=O)N(Cc2ccc(-c3ccc(CNCCc4ccccc4)cn3)cc2)C2CCN(Cc3ccccc3)CC2)CC1,0.71%,1.1%,-0.74%
CN(C)c1ccc(C=C2SC(=O)N=C2Nc2ccccc2)cc1,1.62%,0.09%,0.57%
COc1ccc(NC(=O)Nc2ccc(-c3ccc(-c4nc5ccccc5[nH]4)cc3)cc2)cc1,3.84%,5.18%,2.97%
CCOc1cc(OCC)c2ccccc2c1CNCCCCCCNCc1c(OCC)cc(OCC)c2ccccc12,83.2%,50.7%,56.7%
CCOc1ccc(C(=O)Nc2cc(Cl)ccc2O)cc1Cl,-1.03%,0.11%,-1.5%
CC(C)COc1ccc(Cl)cc1Cc1ccc(-c2nc3cc(CCN4CCCC4)ccc3[nH]2)o1,0.75%,3.33%,2.08%
COc1ccc2nc(-c3ccccc3)cc(N/N=C/c3ccc([N+](=O)[O-])o3)c2c1,15.9%,10.5%,10.3%
O=C(c1ccc(-c2cccc(-c3nc4cc(C(F)(F)F)ccc4[nH]3)c2)cc1)N1CCCCC1CN1CCC(O)C1 (stereo not given),-0.47%,0.38%,0.17%
CCN(CC)CCN(Cc1ccc(-c2ccc(C(F)(F)F)cc2)cc1)C(=O)Cn1c(CCc2c(F)cc(F)cc2F)nc(=O)c2ccccc21,-0.61%,0.48%,0.56%
FC(F)(F)c1ccc2[nH]ccc(=NN=CC=Cc3ccccc3)c2c1,0.22%,0.25%,4.34%
CN1CCN(CC(=O)Nc2cccc(-c3cccc(-c4nc5ccccc5[nH]4)c3)c2)CC1,-0.57%,-0.37%,-3.47%
CN(CCc1ccccc1)c1ncc(-c2cccc(CNCCC3CCCN3C)c2)cn1 (stereo not given),111%,67%,109%
CC1(C)N=C(N)N=C(N)C1c1ccc(Cl)cc1 (stereo not given),4.19%,5.72%,3.51%
COc1ccc(CNC(=O)Nc2cc3cc(-c4ccc(CN5CCCC5)cc4)ccc3n3c(C)nnc23)cc1,2.37%,0.34%,0.89%
O=C(NCCN1CCCCC1)c1ccc(CNC(=O)c2ccc(O)c(-c3cccc(C(F)(F)F)c3)c2)cc1,4.42%,3.09%,3.27%
c1ccc(-n2ncc(CNCc3ccc(-c4ccc(-c5nc6ccccc6[nH]5)s4)cc3)n2)cc1,2.35%,2.45%,0.43%
CCN(CC)CCN(Cc1ccc(-c2ccc(C(F)(F)F)cc2)cc1)C(=O)CN1C(CCc2cccc(F)c2F)=NS(=O)(=O)c2ccccc21,-0.85%,-0.42%,-3.12%

Structure (SMILES),inhibition [1],inhibition [2],inhibition [3]
CN(C)Cc1cccc(-c2cnc(N)c(-c3nc4cc(S(C)(=O)=O)ccc4[nH]3)c2)c1,2.57%,5.29%,3.97%
Cc1cc(Nc2ccc3c(c2)CCC3)n2ncnc2n1,0.63%,0.55%,0.55%
CCNc1cc(C)nc(Nc2ccc(NS(=O)(=O)c3cc(OC)ccc3OC)cc2)n1,16.8%,12.1%,5.24%
CC1(C)N=C(N)N=C(N)N1OCCCCON1C(N)=NC(N)=NC1(C)C,3.48%,3.55%,3.76%
Cc1c(Cc2ccc(F)cc2)c(Cl)nc2nc(N)nc(N)c12,0.75%,0.4%,-0.27%
Cc1ccccc1CNc1noc(-c2c(-c3ccccc3)noc2C)n1,-2.97%,2.16%,6.28%
CN(C)CCCOc1ccccc1CN1CC[C@H](NC(=O)c2ccc(Cl)c(Cl)c2)C1,-0.17%,-0.54%,-2.05%
Cc1nc2c(s1)c(=O)cc(CCc1cccc(F)c1F)n2CC(=O)N(Cc1ccc(-c2ccc(C(F)(F)F)cc2)cc1)C1CCN(C(C)C)CC1,1.07%,0.83%,1.78%
CCCCCCSc1nnc(COc2cccc3ccccc23)n1-c1ccc(OC)cc1,11%,12.1%,10.3%
O=C1Nc2cccc3c2C1(CCCCN1CCC(c2c(-c4ccc(F)cc4)[nH]c4ccccc24)CC1)CCC3 (stereo not given),5.51%,5.23%,6.27%
CCOc1cc(C(=O)NCc2cc(Cl)cc(Cl)c2)ccc1-c1nc2cc(Cl)ccc2[nH]1,1.6%,2.18%,1.11%
O=C(/C=C/c1cccs1)NCC(NCCCNc1cc(=O)c2ccccc2[nH]1)c1cc(Br)cc(Br)c1 (stereo not given),4.13%,3.76%,4.57%
CN(C(=O)Cc1ccc(Cl)c(Cl)c1)C1CCN(CCCCCNC(=O)/C=C/c2ccc(Cl)c(Cl)c2)CC1,4.46%,3.72%,3.27%
O=C(Cc1c[nH]cn1)Nc1cccc(-c2ccc(-c3nc4cc(C(F)(F)F)ccc4[nH]3)cc2)c1,3.54%,3.75%,1.97%
NS(=O)(=O)c1cccc(-c2ccc3c(O)ncnc3c2)c1,4.08%,3.82%,5.44%
NS(=O)(=O)c1ccccc1Nc1nc(Nc2ccc(N3CCOCC3)cc2)nc2c1CCC2,11.1%,4.49%,3.91%
CCN(CC)CCN(Cc1ccc(-c2ccc(C(F)(F)F)cc2)cc1)C(=O)Cn1cc(Cc2cnn(C)c2)c(=O)nc1/C=C/c1cccc(F)c1F,3.81%,4.43%,2.54%
Cc1cc(C(=O)N[C@H]2CCN(Cc3ccc(OCCCN(C)C)cc3)C2)ccc1Br,0.17%,0.95%,1.98%
Cc1cc(OCCCN2CCC(NS(=O)(=O)c3cccc(Br)c3)CC2)c2ccccc2n1,10.9%,9.48%,9.99%
NCCCNc1ccnc2cc(Cl)ccc12,-0.29%,1.55%,10.7%
CC(C)c1ccc(-c2noc(SCC(=O)N3CCCCC3C)n2)cc1 (stereo not given),-2.1%,1.89%,-2.55%
COc1ccc(-c2cnc3[nH]cc(-c4ccc(C(=O)O)cc4)c3c2)cn1,-1.03%,5.94%,0.18%
